± gives the standard deviation.
test system: Streptococcus suis HE06; experiment: percent growth relative to DMSO control; higher = less growth inhibition; conditions: 10 µM; incubation time 18 h
Method: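 CLSI broth microdilution: 5x10^4 CFU of Streptococcus suis (strain P1/7 or HE06) incubated with 10 µM Pathogen Box compound in cation-adjusted Mueller Hinton broth, 37 °C, 5% CO2, 18 h. Growth read as OD600 and expressed as percent of the DMSO-treated control (100%); mean ± SD of three independent experiments.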

SMILES | percent growth [%]
FC(F)(F)c1cc(NCCc2ccccc2)nc(-c2ccccn2)n1 | 1.92 ± 3.3
COc1cc(NC(=O)Cc2nn(C)c(=O)c3ccccc23)ccc1Cl | 82.8 ± 6.6
Cc1ccc(Oc2ccc(NC(=O)CNc3ccccc3N3CCCC3=O)cc2)cc1 | 86.9 ± 11
CCN(CC)S(=O)(=O)c1ccc(C(=O)Nc2cc(C)nn2-c2nc(C)c(C)c(=O)[nH]2)cc1 | 0.274 ± 0.47
